Records with an inconclusive call do not appear. Unmarked numbers belong to inactive results. The source made the active and inactive calls. Calls come from the whole dose curve; as a rule, active = well fitted curve in the direction sought with a large enough effect; inconclusive = small, poorly fitted or top-dose-only effect, or another doubt; inactive = no such curve, though single readings can be large; an effect the other way counts as inactive or inconclusive.

Test [1] concerns C33A. The test can be described thus: Primary qHTS to identify gynecologic anti-cancer compounds using libraries of approved drugs and bioactive compounds (AID 1345084). Note: nearly all actives have a fitted effect of over 55% in size. Note: potency is the fitted concentration of half-maximal effect. To be noted: Gynecologic cancer cell panel viability, ATPlite luminescence, 48 h; series mostly up to 57.5 µM. The essentials: (§1)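 In this quantitative HTS, cell killing is estimated from loss of ATP-dependent luciferase light. Cells see five compound concentrations over a 48 h exposure.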
Background: In qHTS, concentration-response curves come from the screen itself.

In test [2] the test system is CAOV3. The test is described as above. To be noted: Gynecologic cancer cell panel viability, ATPlite luminescence, 48 h; series mostly up to 57.5 µM. The essentials:
as §1

Test [3] concerns CASKI. Described as above. To be noted: Gynecologic cancer cell panel viability, ATPlite luminescence, 48 h; series mostly up to 57.5 µM. The essentials:
as §1

Test [4] concerns Es-2. The description is as above. To be noted: Gynecologic cancer cell panel viability, ATPlite luminescence, 48 h; series mostly up to 57.5 µM. Summed up:
as §1
For orientation: Cellular ATP, detected with luciferase, serves as a proxy for viable cell number.

Test [5] has as its system HeLa. The description is as above. To be noted: Gynecologic cancer cell panel viability, ATPlite luminescence, 48 h; series mostly up to 57.5 µM. Summed up:
as §1

The test system of test [6] is PA-1. The description is as above. To be noted: Gynecologic cancer cell panel viability, ATPlite luminescence, 48 h; series mostly up to 57.5 µM. The essentials:
as §1

Test [7] relates to Tov-21-G. Described as above. To be noted: Gynecologic cancer cell panel viability, ATPlite luminescence, 48 h; series mostly up to 57.5 µM. The essentials:
as §1

Test [8] relates to Tov112D. The description is as above. To be noted: Gynecologic cancer cell panel viability, ATPlite luminescence, 48 h; series mostly up to 57.5 µM. Summed up:
as §1

The test system of test [9] is Hek293T. The test is described as above. To be noted: Gynecologic cancer cell panel viability, ATPlite luminescence, 48 h, control line for the selectivity index; series mostly up to 57.5 µM. Summed up:
as §1

The test system of test [10] is OV90. Described as above. To be noted: Gynecologic cancer cell panel viability, ATPlite luminescence, 48 h; series mostly up to 57.5 µM. Summed up:
as §1

Test [11] relates to SKOV3. Described as above. To be noted: Gynecologic cancer cell panel viability, ATPlite luminescence, 48 h; series mostly up to 57.5 µM. The essentials:
as §1

The subject of test [12] is JEG-3. Described as above. To be noted: Gynecologic cancer cell panel viability, ATPlite luminescence, 48 h; series mostly up to 57.5 µM. Summed up:
as §1

Test [13] in a line: qHTS assay to identify inhibitors of the type 1 interferon - major histocompatibility complex class I in skeletal muscle: Counter screen cell viability and HiBit confirmation (AID 1347412). Note: nearly all actives have a fitted effect of over 60% in size. To be noted: iHSKM muscle cells + IFN-b, HiBiT or CellTiter-Glo, 24 h; Viability; at 45.9 µM (top of the series). Summed up:
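CRISPR HLA-B*08:01-HiBit immortalized human myoblasts (C25cl48) stimulated with 4 ng/ml IFN-beta and compounds (12-point 1:3, top 46 uM final) for 24 h at 37 C. Duplicate plates read by HiBit lytic luminescence or CellTiter Glo ATP.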
% is set by controls: 0 for no effect and ±100 for the full control effect.

With `CC(C)NCC(C(=O)N1CCN(c2ncnc3c2C(C)CC3O)CC1)c1ccc(Cl)cc1` (configuration not stated), the Potency in test [1] is 3.98 µM (active); in test [7] it was 0.794 µM (active). Also, the Potency entry in [2], in test [3], in test [4], in test [5], in test [6] and in [8] was “inactive” each time.

On to `COc1ccc([C@@]2(O)c3c(ccc(CC=C(C)C)c3O)NC(=O)[C@@H]2OC)cc1`, for which the Potency entry in test [1], in [2], in test [3], in test [4], in test [5] and in [9] was “inactive” each time. In addition, the Potency entry in test [10], in test [6], in [11], in test [7] and in test [8] was “inactive” in each case.

`O=C(NCc1cccc(O)c1)Nc1nc(-c2ccncc2)cs1`: the Potency result in test [1], in [2], in test [3], in test [4], in [9] and in test [12] was “inactive” in each case. For the same compound, the Potency result in test [10], in test [6], in test [11], in test [7] and in test [8] was “inactive” each time.

As for `Cc1cc(Nc2ccc(NC(=O)c3ccc(Nc4ccnc5ccccc45)cc3)cc2)nc(N)n1`, the Potency in test [1] is 5.62 µM (active); in [2] it was 2.24 µM (active); in [3], 3.55 µM (active); in test [5] it was 11.2 µM (active); in [9], 25.1 µM (active); in test [12], 28.2 µM (active). Besides, the Potency in [10] was 3.98 µM (active); in [6], 20 µM (active); in [11] it was 3.98 µM (active); in test [7] it was 10 µM (active); in test [8], 25.1 µM (active).

Regarding `CC(=O)O[C@@H]1C[C@H](O)[C@@]23CO[C@H](O)[C@]1(C)C2C[C@@H](O)[C@]1(C)C3C(=O)[C@H](OC(C)=O)[C@@]2(C)[C@H](c3ccoc3)C[C@H]3O[C@]321` (some centres not stated), the Potency in [1] is 1.12 µM (active); in test [2], 1.12 µM (active); in test [4], 0.501 µM (active); in test [9], 2.51 µM (active); in test [6] it was 0.562 µM (active); in [8], 0.316 µM (active). The Potency entry in test [3] and in test [12] was “inactive” each time.

Turning to `CCCCNc1ccc(-c2ccc(CN3CCOCC3)cn2)c(NC2CCC(O)CC2)c1` (configuration not stated), the Potency result in test [1], in test [3], in [4], in test [9], in test [12] and in test [10] was “inactive” in each case. In addition, the Potency result in [11], in test [7] and in test [8] was “inactive” throughout. In test [2], the Potency was 1.78 µM (active).

As for `CC(=O)OC1/C(C)=C/C(=O)C(OC(C)=O)C(C)(C)/C=C/C(C)C(=O)C2(OC(C)=O)CC(C)C(OC(=O)c3ccccc3)C12` (configuration not stated), the Potency entry in test [1], in test [2], in test [3], in test [5], in test [9] and in test [12] was “inactive” each time. For the same compound, the Potency result in [10], in [11], in [7] and in test [8] was “inactive” throughout.

As for `O=C(/C=C\n1cnc(-c2cc(C(F)(F)F)cc(C(F)(F)F)c2)n1)N1CC(F)(F)C1`, the Potency result in [1] and in [10] was “inactive” throughout. Moreover, the Potency was 2.82 µM (active) in [2]; 3.16 µM (active) in test [4]; 17.8 µM (active) in test [5]; 1.58 µM (active) in test [9]; 1.41 µM (active) in test [6].

For `CC(C)CCC(=O)CC1c2ccccc2C(=O)N1c1ccc2ccc(Cl)nc2n1` (configuration not stated), the Potency entry in test [1], in test [2], in test [3], in test [4], in test [9] and in test [10] was “inactive” throughout. Also, the Potency result in [6] and in [7] was “inactive” in each case. Further, in test [8], the Potency is 8.91 µM (active).

With `C(#Cc1nc2ncccc2nc1OCCN1CCCC1)c1ccccc1`, the Potency in test [1] is 7.08 µM (active); in test [2], 7.08 µM (active); in test [3] it was 17.8 µM (active); in [4], 3.55 µM (active); in test [9] it was 10 µM (active); in [6], 6.31 µM (active). For the same compound, the Potency in [11], in test [7] and in test [8] was 14.1 µM (active) in each case.

Turning to `C/C=C1\[C@H](O[C@@H]2O[C@H](CO)[C@@H](O)[C@H](O)[C@H]2O)OC=C2C(=O)OCCc3ccc(O)c(c3)Oc3ccc(cc3)CCOC(=O)C[C@H]21`, the Potency entry in test [1], in [2], in test [4], in [5], in [9] and in test [10] was “inactive” in each case. In addition, the Potency entry in [6], in test [7] and in test [8] was “inactive” throughout.

As for `O=C(NOCC(O)CO)c1ccc(F)c(F)c1Nc1ccc(I)cc1F` (configuration not stated), the Potency entry in test [1], in test [2], in test [3], in test [5], in [9] and in test [12] was “inactive” in each case. Moreover, the Potency entry in [11] and in [8] was “inactive” each time.

Consider `COC(=O)N[C@@H](C)CNc1nccc(-c2cn(C(C)C)nc2-c2cc(Cl)cc(NS(C)(=O)=O)c2F)n1`, for which the Potency entry in test [1], in [2], in test [3], in [5], in test [9] and in test [10] was “inactive” throughout. Besides, the Potency entry in test [6] and in test [8] was “inactive” throughout. Also, the Potency in test [7] was 1.58 µM (active). Also, the activity change, negative = inhibition in test [13] was -18.1%.

As for `Cc1cccc2c1NC(=O)C2(c1ccc(O)cc1)c1ccc(O)cc1`, the Potency result in test [1], in [2], in test [3], in test [4], in test [12] and in test [11] was “inactive” in each case.

As for `COC(=O)Cc1cc2c(c([N+](=O)[O-])c1)N(C(=O)CC[C@H](N)C(=O)O)CC2`, the Potency entry in [1], in [2], in [4], in test [5], in [9] and in test [12] was “inactive” each time. Also, the Potency result in test [10], in test [6], in [11], in [7] and in test [8] was “inactive” throughout.

With `Cc1cc2c(F)c(Oc3ncnn4cc(OCC(C)O)c(C)c34)ccc2[nH]1` (configuration not stated), the Potency result in test [1], in [2], in test [3], in test [4], in [10] and in [11] was “inactive” throughout. In addition, the Potency result in [7] and in test [8] was “inactive” throughout.

In the case of `C=CC(C)(C)c1[nH]c2cc3c(cc2c1CC1NC(=O)C2=CCCN2C1=O)C=CC(C)(C)O3` (configuration not stated), the Potency entry in [1], in test [2], in test [3], in [5], in test [9] and in [12] was “inactive” each time. Besides, the Potency result in test [10], in test [11], in test [7] and in test [8] was “inactive” in each case.

As to `Cc1c(F)cc(C(=O)NC2CC2)cc1-c1c(F)cn2c(C(C)(C)C)nnc2c1F`, the Potency entry in test [1], in test [2], in test [4], in test [5], in test [9] and in test [12] was “inactive” in each case. Besides, the Potency result in test [10], in test [6], in test [11], in test [7] and in test [8] was “inactive” in each case.
